# Measured values: PubChem BioAssay (Tox21)
# A number with no mark means an inactive call. Results filed as inconclusive are left out. Entries that show only a call come without a potency. The source made the active and inactive calls. Calls follow the shape of the dose curve; as a rule, active = well fitted curve in the direction sought with a large enough effect in the repeat runs; inconclusive = weak or mixed curves; inactive = no such curve, though single readings can be large; an effect the other way counts as inactive or inconclusive.
# Key:
# [1] = Human pregnane X receptor (PXR) small molecule agonists, qHTS cell viability counter screen (AID 1346977); also: nearly all actives have a fitted effect of over 50% in size
# Summary of the method: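 PXR-Luc HepG2 cells (2,000/well, 5% charcoal-stripped FBS) preincubated 5 hr, then exposed to compounds 24 hr at 37 C. Viability read in the same wells by CellTiter-Fluor fluorescence, reagent added at 23 hr, 1 hr incubation.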
# [2] = Caspase-3/7 induction in HepG2 cells by small molecules, qHTS assay (AID 1346978); also: nearly all actives have a fitted effect of over 15% in size
# Summary of the method: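 Wild-type HepG2 cells (2,000/well) were settled 5 h at 37 C, 5% CO2, then exposed to compounds in DMSO for 17 h. Caspase-3/7 activity was read by luminescence 30 min after adding Caspase-Glo 3/7 reagent at room temperature.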
# [3] = Caspase-3/7 induction in CHO-K1 cells by small molecules, qHTS cell viability counter screen (AID 1346979); also: nearly all actives have a fitted effect of over 35% in size
# Summary of the method: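 Wild-type CHO-K1 cells (1,500/well) treated with compound after 5 h plating; after 16 h at 37C, viability read as CellTiter-Fluor fluorescence following 1 h reagent incubation, in the same wells as the caspase read.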
# [4] = Caspase-3/7 induction in CHO-K1 cells by small molecules, qHTS assay (AID 1346980); also: nearly all actives have a fitted effect of over 15% in size
# Summary of the method: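 Wild-type cells were seeded at 1,500 per well and settled 5 hr at 37 C, 5% CO2, then exposed to DMSO-dissolved compounds for 17 hr. Caspase-Glo 3/7 reagent was added, and luminescence was read after 30min at room temperature.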
# [5] = Caspase-3/7 induction in HepG2 cells by small molecules, qHTS cell viability counter screen (AID 1346981); also: series mostly up to about 92 µM; nearly all actives have a fitted effect of over 30% in size
# Summary of the method: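 CellTiter-Fluor fluorescence measured viability in the same wells used for Caspase-Glo 3/7. HepG2 (wild type) at 2,000 cells/well were pre-incubated 5 hr, dosed, and given reagent at 16 hr, with 1 hr further at 37C.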
# [6] = target: Nuclear receptor subfamily 1 group I member 2 (Homo sapiens) (UniProt O75469); test: Human pregnane X receptor (PXR) small molecule agonists, qHTS assay (AID 1346982); also: nearly all actives have a fitted effect of over 35% in size; also: potency is read from the fitted curve at half-maximal effect
# Summary of the method: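 Agonist mode: luminescence from ONE-Glo after 24 h compound exposure at 37C in HepG2 cells carrying hPXR-responsive CYP3A4 luciferase, plated in charcoal-stripped serum medium 5 h beforehand.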
# [7] = target: Cytochrome P450 2D6 (Homo sapiens) (UniProt P10635); test: Cytochrome P450 Family 2 Subfamily D Member 6 (CYP2D6) small molecule antagonists: luciferase reporter qHTS assay (AID 1671196); also: nearly all actives have a fitted effect of over 50% in size; also: potency is read from the fitted curve at half-maximal effect; as to activity change, negative = inhibition: series mostly up to about 120 µM
# Summary of the method: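 CYP2D6 activity was followed as luminescence from its luciferin product after a 1 h NADPH-driven reaction at room temperature. Enzyme-substrate mix and compound were pre-incubated for 10 min, and the signal was read 20 min after adding detection reagent.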
# [8] = target: Cytochrome P450 2C19 (Homo sapiens) (UniProt P33261); test: Cytochrome P450 Family 2 Subfamily C Member 19 (CYP2C19) small molecule antagonists: luciferase reporter qHTS assay (AID 1671197); also: nearly all actives have a fitted effect of over 65% in size; also: potency is read from the fitted curve at half-maximal effect; as to activity change, negative = inhibition: series mostly up to about 120 µM
# Summary of the method: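 CYP2C19 P450-Glo, 1536-well qHTS. Cpd + enzyme/proluciferin substrate 10 min RT; + NADPH regen, 37C 1 h; stop with luciferin detection reagent, 20 min RT, luminescence (RLU). Pos ctrl ketoconazole.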
# [9] = target: Cytochrome P450 2C9 (Homo sapiens) (UniProt P11712); test: Cytochrome P450 Family 2 Subfamily C Member 9 (CYP2C9) small molecule antagonists: luciferase reporter qHTS assay (AID 1671198); also: nearly all actives have a fitted effect of over 50% in size; also: potency is read from the fitted curve at half-maximal effect; as to activity change, negative = inhibition: series mostly up to about 120 µM
# Summary of the method: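 CYP2C9 activity was measured with a P450-Glo proluciferin substrate. Enzyme–substrate mix was held with compound for 10 min at room temperature, then NADPH regeneration solution was added for 1 h at 37C. Luciferin product was read as luminescence.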
# [10] = target: Voltage-gated inwardly rectifying potassium channel KCNH2 (Homo sapiens) (UniProt Q12809); test: Human Ether-a-go-go-Related Gene (hERG) channel small molecule antagonists: fluorescence cell-based qHTS assay (AID 1671200);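 also: hERG-expressing U2OS cells given a thallium stimulus after FluxOR II dye loading; series mostly up to about 77 µM; nearly all actives have a fitted effect of over 50% in size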
# Summary of the method: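 hERG-U2OS cells plated overnight at 37 C, loaded with FluxOR II dye 1 h at RT in dark; after 10 min, thallium stimulus added. Fluorescence (480/540 nm) read kinetically for 2 min at 1 s intervals.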
# [11] = target: Nuclear receptor subfamily 1 group I member 2 (Rattus norvegicus) (UniProt Q9R1A7); test: Rat pregnane X receptor (rPXR) activation by small molecules, qHTS assay (AID 1346983); settings: rPXR luciferase reporter cells, One-Glo luminescence, 24 h; stronger effect = higher value; also: nearly all actives have a fitted effect of over 20% in size
# Summary of the method: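 Cell-based rPXR luciferase reporter assay, 2,000 cells per well, rested 5hr at 37 C before compound addition in DMSO, then 24 hr at 37 C. One-Glo reagent was added and luminescence read after 30 min at room temperature.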
# [12] = target: Nuclear receptor subfamily 1 group I member 2 (Homo sapiens) (UniProt O75469); test: CYP3A4 induction through human pregnane X receptor (PXR) by small molecules, qHTS assay (AID 1346984); also: nearly all actives have a fitted effect of over 40% in size
# Summary of the method: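 Read-out is luminescence after One-Glo addition, following a 3 hr, 37C incubation with Luciferin-IPA CYP3A4 substrate (3uM final). Before that, compounds were on DPX-2 cells (HepG2 co-transfected with PXR element plus CYP3A4-promoter luciferase) for 24 hr at 37C.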
# [13] = target: Nuclear receptor subfamily 1 group I member 2 (Homo sapiens) (UniProt O75469); test: Human pregnane X receptor (PXR) activation by small molecules, qHTS assay (AID 1346985); also: nearly all actives have a fitted effect of over 40% in size
# Summary of the method: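 DPX-2 cells (HepG2 co-transfected with a PXR response element and a CYP3A4-promoter luciferase construct) were seeded at 2,000 per well, rested 5 hr at 37C, then exposed to DMSO-dissolved compounds for 24 hr. Activation was read as luciferase luminescence.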
# [14] = target: Cytochrome P450 1A2 (Homo sapiens) (UniProt P05177); test: Cytochrome P450 Family 1 Subfamily A Member 2 (CYP1A2) small molecule antagonists: luciferase reporter qHTS assay (AID 1671199); also: nearly all actives have a fitted effect of over 50% in size; also: potency is read from the fitted curve at half-maximal effect; as to activity change, negative = inhibition: series mostly up to about 120 µM
# Summary of the method: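 Luminescence from luciferin formed by CYP1A2 from a proluciferin substrate, read 20 min after detection reagent. Compound was pre-incubated 10 min with enzyme-substrate, and reaction started with NADPH regeneration solution for 1 h at room temperature; furafylline control.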
# [15] = target: Cytochrome P450 3A4 (Homo sapiens) (UniProt P08684); test: Cytochrome P450 Family 3 Subfamily A Member 4 (CYP3A4) small molecule antagonists: luciferase reporter qHTS assay (AID 1671201)
# Summary of the method: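 P450-Glo CYP3A4 luminescent assay: compounds preincubated 10 min at room temperature with enzyme and proluciferin substrate, NADPH regeneration added, 1 h room-temperature reaction, stopped with luciferin detection reagent; luminescence read after 20 min. Ketoconazole positive control.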
# Sequence of Cytochrome P450 2C19 (Homo sapiens) (P33261 whole entry, looked up): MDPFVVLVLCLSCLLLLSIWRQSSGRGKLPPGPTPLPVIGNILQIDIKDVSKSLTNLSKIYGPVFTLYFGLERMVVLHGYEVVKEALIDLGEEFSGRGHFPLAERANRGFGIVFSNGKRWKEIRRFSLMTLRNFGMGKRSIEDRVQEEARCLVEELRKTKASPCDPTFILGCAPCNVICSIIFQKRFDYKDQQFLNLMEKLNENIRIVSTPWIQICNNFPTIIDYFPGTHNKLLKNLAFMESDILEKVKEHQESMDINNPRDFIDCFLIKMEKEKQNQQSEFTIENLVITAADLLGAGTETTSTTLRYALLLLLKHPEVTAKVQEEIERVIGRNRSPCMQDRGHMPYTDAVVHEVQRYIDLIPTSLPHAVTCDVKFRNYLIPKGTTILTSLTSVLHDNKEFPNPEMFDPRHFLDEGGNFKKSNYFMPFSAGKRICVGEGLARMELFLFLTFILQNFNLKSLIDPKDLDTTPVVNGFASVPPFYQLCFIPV
# Sequence of Cytochrome P450 3A4 (Homo sapiens) (P08684 whole entry, looked up): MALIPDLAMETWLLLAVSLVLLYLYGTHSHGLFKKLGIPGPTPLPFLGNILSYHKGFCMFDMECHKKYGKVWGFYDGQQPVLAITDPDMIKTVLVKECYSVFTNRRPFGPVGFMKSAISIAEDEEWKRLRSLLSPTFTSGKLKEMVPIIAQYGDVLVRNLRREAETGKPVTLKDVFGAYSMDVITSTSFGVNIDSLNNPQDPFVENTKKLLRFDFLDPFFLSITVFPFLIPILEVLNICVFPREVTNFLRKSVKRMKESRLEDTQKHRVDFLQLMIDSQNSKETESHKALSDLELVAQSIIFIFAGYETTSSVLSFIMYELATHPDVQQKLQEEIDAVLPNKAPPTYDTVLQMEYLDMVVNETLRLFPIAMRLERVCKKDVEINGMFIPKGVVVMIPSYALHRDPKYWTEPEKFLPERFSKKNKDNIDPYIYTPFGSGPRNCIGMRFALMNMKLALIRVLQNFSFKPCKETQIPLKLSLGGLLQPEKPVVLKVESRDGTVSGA
# Sequence of Cytochrome P450 2C9 (Homo sapiens) (P11712 whole entry, looked up): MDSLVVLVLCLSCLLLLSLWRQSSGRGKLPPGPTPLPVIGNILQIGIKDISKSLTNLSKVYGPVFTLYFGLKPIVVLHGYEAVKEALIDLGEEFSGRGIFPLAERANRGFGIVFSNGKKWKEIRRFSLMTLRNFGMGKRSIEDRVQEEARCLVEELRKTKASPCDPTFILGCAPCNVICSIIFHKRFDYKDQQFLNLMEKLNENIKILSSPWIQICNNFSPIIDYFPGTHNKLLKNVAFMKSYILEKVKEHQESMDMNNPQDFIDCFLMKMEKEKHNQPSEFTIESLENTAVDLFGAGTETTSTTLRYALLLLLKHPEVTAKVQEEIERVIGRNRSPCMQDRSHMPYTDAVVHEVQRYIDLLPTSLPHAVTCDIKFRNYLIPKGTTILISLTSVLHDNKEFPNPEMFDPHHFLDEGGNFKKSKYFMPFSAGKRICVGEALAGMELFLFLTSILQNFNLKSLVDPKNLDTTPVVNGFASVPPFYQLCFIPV
# Sequence of Cytochrome P450 1A2 (Homo sapiens) (P05177 whole entry, looked up): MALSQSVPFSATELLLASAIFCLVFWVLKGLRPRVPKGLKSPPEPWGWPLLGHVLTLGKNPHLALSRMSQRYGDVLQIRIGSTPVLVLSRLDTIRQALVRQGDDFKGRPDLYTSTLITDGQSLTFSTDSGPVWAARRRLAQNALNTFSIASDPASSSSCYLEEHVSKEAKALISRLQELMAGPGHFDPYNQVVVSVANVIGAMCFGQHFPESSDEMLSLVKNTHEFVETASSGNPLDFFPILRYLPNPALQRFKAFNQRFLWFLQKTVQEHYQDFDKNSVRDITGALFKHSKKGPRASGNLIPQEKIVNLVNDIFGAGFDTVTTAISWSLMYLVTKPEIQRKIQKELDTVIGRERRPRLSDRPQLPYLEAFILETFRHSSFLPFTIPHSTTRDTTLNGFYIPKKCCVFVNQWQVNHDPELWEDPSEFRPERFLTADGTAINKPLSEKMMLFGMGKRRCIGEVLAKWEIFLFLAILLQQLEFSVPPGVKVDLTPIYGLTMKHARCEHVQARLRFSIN
# Sequence of Nuclear receptor subfamily 1 group I member 2 (Rattus norvegicus) (Q9R1A7 whole entry, looked up): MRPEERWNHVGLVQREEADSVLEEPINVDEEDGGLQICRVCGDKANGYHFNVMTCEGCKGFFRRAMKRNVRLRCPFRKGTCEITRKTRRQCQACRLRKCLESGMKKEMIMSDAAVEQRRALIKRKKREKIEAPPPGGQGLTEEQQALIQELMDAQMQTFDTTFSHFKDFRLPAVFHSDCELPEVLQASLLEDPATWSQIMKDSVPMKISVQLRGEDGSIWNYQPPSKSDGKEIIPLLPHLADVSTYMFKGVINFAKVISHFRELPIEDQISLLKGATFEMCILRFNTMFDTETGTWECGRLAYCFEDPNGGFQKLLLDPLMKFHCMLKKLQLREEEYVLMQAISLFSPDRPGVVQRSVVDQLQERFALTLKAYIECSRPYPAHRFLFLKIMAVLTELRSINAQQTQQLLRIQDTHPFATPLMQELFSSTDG
# Sequence of Nuclear receptor subfamily 1 group I member 2 (Homo sapiens) (O75469 whole entry, looked up): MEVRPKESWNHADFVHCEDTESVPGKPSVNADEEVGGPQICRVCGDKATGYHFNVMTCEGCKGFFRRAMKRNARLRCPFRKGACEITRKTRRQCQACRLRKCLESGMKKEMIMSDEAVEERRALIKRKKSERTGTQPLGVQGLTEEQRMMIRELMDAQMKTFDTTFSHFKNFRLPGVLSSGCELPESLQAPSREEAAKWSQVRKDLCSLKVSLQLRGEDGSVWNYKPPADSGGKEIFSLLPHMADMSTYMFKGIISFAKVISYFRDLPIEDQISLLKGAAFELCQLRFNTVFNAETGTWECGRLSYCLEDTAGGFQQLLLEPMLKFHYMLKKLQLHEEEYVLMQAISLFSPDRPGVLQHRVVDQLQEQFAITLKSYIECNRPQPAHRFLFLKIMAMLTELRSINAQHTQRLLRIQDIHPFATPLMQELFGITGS
# Sequence of Cytochrome P450 2D6 (Homo sapiens) (P10635 whole entry, looked up): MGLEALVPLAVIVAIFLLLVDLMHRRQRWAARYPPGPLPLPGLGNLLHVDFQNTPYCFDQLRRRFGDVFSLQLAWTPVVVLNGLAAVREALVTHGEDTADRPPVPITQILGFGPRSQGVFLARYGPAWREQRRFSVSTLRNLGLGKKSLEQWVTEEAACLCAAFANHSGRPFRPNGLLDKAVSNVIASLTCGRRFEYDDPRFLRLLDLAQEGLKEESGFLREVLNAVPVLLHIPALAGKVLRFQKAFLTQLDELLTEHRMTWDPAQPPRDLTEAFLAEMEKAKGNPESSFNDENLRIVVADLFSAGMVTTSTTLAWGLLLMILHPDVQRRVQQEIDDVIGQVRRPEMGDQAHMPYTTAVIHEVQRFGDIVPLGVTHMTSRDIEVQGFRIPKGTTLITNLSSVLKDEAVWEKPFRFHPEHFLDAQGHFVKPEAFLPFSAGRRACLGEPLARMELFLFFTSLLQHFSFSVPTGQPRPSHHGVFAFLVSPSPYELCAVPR
# Sequence of Voltage-gated inwardly rectifying potassium channel KCNH2 (Homo sapiens) (Q12809 whole entry, looked up): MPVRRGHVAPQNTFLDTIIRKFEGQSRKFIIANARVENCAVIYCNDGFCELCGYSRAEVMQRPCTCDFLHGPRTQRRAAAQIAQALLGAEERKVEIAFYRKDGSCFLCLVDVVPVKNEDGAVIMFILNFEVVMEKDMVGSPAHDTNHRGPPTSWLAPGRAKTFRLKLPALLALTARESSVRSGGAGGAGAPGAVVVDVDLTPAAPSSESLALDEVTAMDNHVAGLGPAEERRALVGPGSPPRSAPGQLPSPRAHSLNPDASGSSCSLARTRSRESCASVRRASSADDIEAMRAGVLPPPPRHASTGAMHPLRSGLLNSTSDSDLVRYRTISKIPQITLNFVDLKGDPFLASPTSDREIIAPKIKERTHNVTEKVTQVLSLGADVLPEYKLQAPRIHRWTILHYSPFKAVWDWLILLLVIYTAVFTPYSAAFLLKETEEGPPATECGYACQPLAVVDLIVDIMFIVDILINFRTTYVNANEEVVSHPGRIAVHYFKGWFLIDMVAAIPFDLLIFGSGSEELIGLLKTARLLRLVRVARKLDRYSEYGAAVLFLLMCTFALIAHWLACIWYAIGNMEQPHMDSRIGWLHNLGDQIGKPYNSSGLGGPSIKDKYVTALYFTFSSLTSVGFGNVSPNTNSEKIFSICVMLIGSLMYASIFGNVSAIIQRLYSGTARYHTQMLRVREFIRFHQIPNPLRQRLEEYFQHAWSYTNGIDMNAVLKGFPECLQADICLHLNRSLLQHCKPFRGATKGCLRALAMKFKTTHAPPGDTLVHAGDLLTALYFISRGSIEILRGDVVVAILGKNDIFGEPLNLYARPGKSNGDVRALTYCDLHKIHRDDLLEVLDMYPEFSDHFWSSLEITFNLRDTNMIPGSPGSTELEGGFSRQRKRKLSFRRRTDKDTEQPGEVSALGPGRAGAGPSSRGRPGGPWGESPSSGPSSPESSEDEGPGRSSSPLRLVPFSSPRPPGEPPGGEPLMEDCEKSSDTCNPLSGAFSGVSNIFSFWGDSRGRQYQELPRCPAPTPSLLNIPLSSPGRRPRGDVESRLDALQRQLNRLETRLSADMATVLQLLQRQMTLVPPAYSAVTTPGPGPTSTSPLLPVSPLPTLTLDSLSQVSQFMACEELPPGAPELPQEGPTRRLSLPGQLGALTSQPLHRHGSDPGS
compound,measurement,setting,value
CC(C)CCCCOC(=O)c1ccccc1C(=O)OCCCCC(C)C,Potency,[1],inactive
same,Potency,[2],inactive
same,Potency,[3],inactive
same,outcome,[4],inactive
same,Potency,[5],inactive
same,Potency,[6],inactive
same,Potency,[7],inactive
same,Potency,[8],31.8 µM (active)
same,Potency,[9],17.9 µM (active)
same,Potency,[10],inactive
CC(C)NCC(O)COc1ccc(COCCOC(C)C)cc1 (stereo not given),Potency,[1],inactive
same,Potency,[2],inactive
same,Potency,[3],inactive
same,outcome,[4],inactive
same,Potency,[5],inactive
same,Potency,[6],inactive
same,max activation,[11],-3.07%
same,Potency,[12],inactive
same,Potency,[13],inactive
same,Potency,[7],inactive
same,Potency,[8],inactive
same,Potency,[9],inactive
same,Potency,[14],inactive
same,Potency,[10],inactive
O=C(O)C(=O)Cc1ccccc1,Potency,[1],inactive
same,Potency,[2],inactive
same,Potency,[3],inactive
same,outcome,[4],inactive
same,Potency,[5],inactive
same,Potency,[6],inactive
same,Potency,[7],inactive
same,Potency,[9],inactive
same,Potency,[10],inactive
same,Potency,[15],inactive
CN1C(C)(C)CCCC1(C)C,Potency,[1],inactive
same,Potency,[2],inactive
same,Potency,[3],inactive
same,outcome,[4],inactive
same,Potency,[5],inactive
same,Potency,[6],inactive
same,Potency,[7],2.45 µM (active)
same,Potency,[8],inactive
same,Potency,[14],inactive
same,Potency,[10],inactive
same,Potency,[15],inactive
Cc1cccc(OCC(O)CNC(C)(C)C)c1C (stereo not given),Potency,[1],inactive
same,Potency,[2],inactive
same,Potency,[3],inactive
same,outcome,[4],inactive
same,Potency,[5],inactive
same,Potency,[6],inactive
same,Potency,[7],13.8 µM (active)
same,Potency,[8],inactive
same,Potency,[9],inactive
same,Potency,[10],inactive
same,Potency,[15],inactive
Cc1cc(Cl)c(C)cc1Cl,Potency,[1],inactive
same,Potency,[2],inactive
same,Potency,[3],inactive
same,outcome,[4],inactive
same,Potency,[5],inactive
same,Potency,[6],inactive
same,Potency,[7],inactive
same,Potency,[8],inactive
same,Potency,[9],inactive
same,Potency,[14],inactive
same,Potency,[10],inactive
same,Potency,[15],inactive
CC(C)N(c1ccccc1)C(C)C,Potency,[1],inactive
same,Potency,[2],inactive
same,Potency,[3],inactive
same,outcome,[4],inactive
same,Potency,[5],inactive
same,Potency,[6],inactive
same,Potency,[7],inactive
same,Potency,[8],inactive
same,Potency,[9],inactive
same,Potency,[14],inactive
same,Potency,[10],inactive
same,Potency,[15],inactive
Cc1cc(C(C)(C)C)c(O)c(C)c1CC1=NCCN1,Potency,[1],inactive
same,Potency,[2],inactive
same,Potency,[3],inactive
same,outcome,[4],inactive
same,Potency,[5],inactive
same,Potency,[6],inactive
same,Potency,[7],1.55 µM (active)
same,Potency,[8],inactive
same,Potency,[9],inactive
same,Potency,[14],inactive
same,Potency,[15],inactive
C=C(C)C(=O)OCc1ccccc1,Potency,[1],inactive
same,Potency,[2],inactive
same,Potency,[3],inactive
same,outcome,[4],inactive
same,Potency,[5],inactive
same,Potency,[6],inactive
same,Potency,[7],inactive
same,Potency,[9],inactive
same,Potency,[10],inactive
same,Potency,[15],inactive
O=C(OCC(COC(=O)c1cccnc1)(COC(=O)c1cccnc1)COC(=O)c1cccnc1)c1cccnc1,Potency,[1],inactive
same,Potency,[2],inactive
same,Potency,[3],inactive
same,outcome,[4],inactive
same,Potency,[5],inactive
same,Potency,[6],inactive
same,Potency,[7],inactive
same,Potency,[8],inactive
same,Potency,[10],inactive
O=S(O)(O)=S,"activity change, negative = cytotoxicity",[1],-0.159% [at 8.39 µM]
same,caspase activation,[2],0.115% [at 8.39 µM]
same,"activity change, negative = cytotoxicity",[3],4.08% [at 8.39 µM]
same,caspase-3/7 activation,[4],0.413% [at 8.39 µM]
same,"activity change, negative = cytotoxicity",[5],-0.702% [at 8.39 µM]
same,activation,[6],4.46% [at 8.39 µM]
same,"activity change, negative = inhibition",[7],-0.0268% [at 10.5 µM]
same,"activity change, negative = inhibition",[8],-17.3% [at 10.5 µM]
same,"activity change, negative = inhibition",[9],-6.3% [at 10.5 µM]
same,"activity change, negative = inhibition",[14],-12.3% [at 10.5 µM]
same,"activity change, negative = inhibition",[10],-2.48% [at 6.97 µM]
same,"activity change, negative = inhibition",[15],0.412% [at 10.5 µM]
N[C@@H](COP(=O)(O)O)C(=O)O,"activity change, negative = cytotoxicity",[1],17.9% [at 19 µM]
same,caspase activation,[2],0.675% [at 19 µM]
same,"activity change, negative = cytotoxicity",[3],4.45% [at 19 µM]
same,caspase-3/7 activation,[4],0.116% [at 19 µM]
same,"activity change, negative = cytotoxicity",[5],5.73% [at 19 µM]
same,activation,[6],9.49% [at 19 µM]
same,max activation,[11],-0.35%
same,Potency,[12],inactive
same,Potency,[13],inactive
same,"activity change, negative = inhibition",[8],14.8% [at 23.6 µM]
same,"activity change, negative = inhibition",[10],2.29% [at 15.8 µM]
same,"activity change, negative = inhibition",[15],2.53% [at 23.6 µM]
C=CC(OCC)OCC,Potency,[1],inactive
same,Potency,[2],inactive
same,Potency,[3],inactive
same,outcome,[4],inactive
same,Potency,[5],inactive
same,Potency,[6],inactive
same,Potency,[7],inactive
same,Potency,[8],inactive
same,Potency,[9],inactive
same,Potency,[14],inactive
same,Potency,[10],inactive
same,Potency,[15],inactive
C=C1CC/C=C(\C)CC[C@@H]2[C@@H]1CC2(C)C,Potency,[1],inactive
same,Potency,[2],inactive
same,Potency,[3],inactive
same,outcome,[4],inactive
same,Potency,[5],inactive
same,Potency,[6],inactive
same,Potency,[7],inactive
same,Potency,[8],inactive
same,Potency,[9],inactive
same,Potency,[14],inactive
same,Potency,[10],inactive
same,Potency,[15],inactive
CC(C)c1ccc2cc(C(C)C)ccc2c1,Potency,[1],inactive
same,Potency,[2],inactive
same,Potency,[3],inactive
same,outcome,[4],inactive
same,Potency,[5],inactive
same,Potency,[6],61.1 µM (active)
same,Potency,[7],inactive
same,Potency,[9],inactive
same,Potency,[10],inactive
same,Potency,[15],inactive
CC(S)C(=O)NCC(=O)O (stereo not given),Potency,[1],inactive
same,Potency,[2],inactive
same,Potency,[3],inactive
same,outcome,[4],inactive
same,Potency,[5],inactive
same,Potency,[6],inactive
same,max activation,[11],-1.79%
same,Potency,[12],inactive
same,Potency,[13],inactive
same,Potency,[7],inactive
same,Potency,[8],inactive
same,Potency,[9],inactive
same,Potency,[14],inactive
same,Potency,[10],inactive
same,Potency,[15],inactive
CCN1CCc2nc(N)oc2CC1,Potency,[1],inactive
same,Potency,[2],inactive
same,Potency,[3],inactive
same,outcome,[4],inactive
same,Potency,[5],inactive
same,Potency,[6],inactive
same,max activation,[11],-5.4%
same,Potency,[12],inactive
same,Potency,[13],inactive
same,Potency,[8],inactive
same,Potency,[9],inactive
same,Potency,[10],inactive
same,Potency,[15],inactive
Cc1cccc(C)c1OCC(C)N (stereo not given),Potency,[1],inactive
same,Potency,[2],inactive
same,Potency,[3],inactive
same,outcome,[4],inactive
same,Potency,[5],inactive
same,Potency,[6],inactive
same,max activation,[11],-1.45%
same,Potency,[12],inactive
same,Potency,[13],inactive
same,Potency,[7],13.8 µM (active)
same,Potency,[8],inactive
same,Potency,[14],1.62 µM (active)
same,Potency,[10],inactive
same,Potency,[15],inactive
